Data as given in PubChem BioAssay AID720700 (The Scripps Research Institute Molecular Screening Center, 2013).
Out of some 370,000 compounds screened, about 3,100 (0.84%) were called active. This is one part of a sample in which actives are shown more often than they occur. Unmarked numbers belong to inactive results. Cut-off read from the data, not from the text of the source: active = inhibition above about 9.5%; inactive = the rest.

Target: 1-phosphatidylinositol 4,5-bisphosphate phosphodiesterase gamma-1 (Homo sapiens) (UniProt P19174)
Sequence (P19174 whole entry, looked up): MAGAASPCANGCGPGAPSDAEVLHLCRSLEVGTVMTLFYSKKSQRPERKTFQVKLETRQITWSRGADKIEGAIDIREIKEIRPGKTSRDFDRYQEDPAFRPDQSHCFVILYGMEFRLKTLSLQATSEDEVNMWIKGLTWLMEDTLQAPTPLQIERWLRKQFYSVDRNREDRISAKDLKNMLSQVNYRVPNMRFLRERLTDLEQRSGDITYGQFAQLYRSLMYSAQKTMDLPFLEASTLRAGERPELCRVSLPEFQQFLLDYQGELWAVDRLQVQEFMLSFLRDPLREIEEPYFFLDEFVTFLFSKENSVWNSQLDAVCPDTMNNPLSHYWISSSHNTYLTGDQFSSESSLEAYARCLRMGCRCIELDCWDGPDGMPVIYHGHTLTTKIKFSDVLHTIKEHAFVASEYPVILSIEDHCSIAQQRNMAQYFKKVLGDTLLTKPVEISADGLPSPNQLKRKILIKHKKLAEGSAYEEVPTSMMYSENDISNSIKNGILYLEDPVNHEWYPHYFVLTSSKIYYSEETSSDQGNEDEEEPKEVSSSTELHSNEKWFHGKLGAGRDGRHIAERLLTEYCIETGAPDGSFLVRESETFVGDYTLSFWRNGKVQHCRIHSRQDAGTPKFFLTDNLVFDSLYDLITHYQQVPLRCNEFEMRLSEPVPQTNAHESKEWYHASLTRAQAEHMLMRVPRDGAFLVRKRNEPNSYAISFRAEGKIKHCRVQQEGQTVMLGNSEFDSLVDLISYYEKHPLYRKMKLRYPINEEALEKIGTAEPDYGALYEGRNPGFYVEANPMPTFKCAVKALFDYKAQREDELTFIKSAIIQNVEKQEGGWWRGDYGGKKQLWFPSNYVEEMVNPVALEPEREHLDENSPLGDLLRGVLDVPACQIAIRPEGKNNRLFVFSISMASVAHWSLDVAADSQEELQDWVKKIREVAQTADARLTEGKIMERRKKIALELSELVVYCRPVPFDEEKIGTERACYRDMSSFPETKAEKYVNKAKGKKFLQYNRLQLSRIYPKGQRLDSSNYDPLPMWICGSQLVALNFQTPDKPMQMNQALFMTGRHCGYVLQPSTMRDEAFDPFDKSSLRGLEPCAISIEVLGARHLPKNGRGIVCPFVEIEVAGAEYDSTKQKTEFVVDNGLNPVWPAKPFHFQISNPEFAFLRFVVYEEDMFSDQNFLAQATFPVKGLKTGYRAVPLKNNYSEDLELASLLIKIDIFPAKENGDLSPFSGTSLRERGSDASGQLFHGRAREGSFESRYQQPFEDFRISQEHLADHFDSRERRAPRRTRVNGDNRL
Assay: PLC-gamma1 enzyme inhibitors, primary screen, biochemical, fluorescence, purified enzyme (AID 720700)
Settings: purified PLC-gamma1, fluorogenic substrate, at 12.2 µM, active compounds read high

| SMILES | inhibition |
| --- | --- |
| Cc1ccc(Cn2cc(CN3[C@@H](CC(C)C)COc4ccc(Cl)cc4S3(=O)=O)nn2)cc1 | 1.86% |
| O=C(CSc1nc2sc3c(c2c(=O)n1-c1ccccc1)CCCC3)NN=Cc1ccc(OCc2ccccc2)cc1 | -0.49% |
| C=CCSC(CC)(CC)C(N)=O | 11.9% (active) |
| O=C(NCCCN1CCCCC1)C1CC(=O)N(CCc2ccccc2)C1 (stereo unspecified) | 10% (active) |
| C=CCN1C(=O)[C@@H](CC(=O)NCCCCc2ccccc2)[C@]2(C(=O)OCC)CCCCC/C=C/12 | -0.06% |
| CC1(C)CC(=O)C=C(NCCCNC2CCCCC2)C1 | 2.3% |
| N#Cc1c(NC(=O)c2ccc(N3CCOCC3)c([N+](=O)[O-])c2)sc2c1CCCC2 | 3.4% |
| COc1ccc(NC(=O)COC(=O)CNC(=O)C2CCCCC2)cc1 | 0.1% |
| CCOc1ccc(Oc2c(Cl)cnn(-c3ccc(C)cc3)c2=O)cc1 | -4.67% |
| C[C@@H](NC(=O)c1ccccc1OCC(=O)Nc1ccc(I)cc1)C(=O)N(C)Cc1ccccc1 | -0.29% |
| O=C1NC2(CCCCCC2)C(=O)N1CCS(=O)(=O)Oc1ccccc1 | 1.93% |
| Cc1c(C(=O)c2cccc([N+](=O)[O-])c2)c2ccccn2c1CCC#N | 11.7% (active) |
| CC(C)(C)OC(=O)NCCc1ccccc1/C=C/S(=O)(=O)NCc1ccc(F)cc1 | -0.15% |
| COc1ccc(C(CNC(=O)c2cc(S(=O)(=O)Nc3cccc(C)c3)ccc2C)N2CCCC2)cc1 (stereo unspecified) | 11% (active) |
| CN(C)c1ccc(/C=C2\NC(=S)N(Cc3ccccc3)C2=O)cc1 | -48.2% |
| O=C1c2ccccc2C(O)N1Cc1ccccc1Cl (stereo unspecified) | -1.89% |
| O=c1c2ccccc2c(-c2ccc(Br)cc2)nn1Cc1ccccc1 | -0.25% |
| C=CCN1[C@@H](Cc2ccccc2)COc2cccc(N3CCSCC3)c2S1(=O)=O | 1.11% |
| COC(=O)Cc1ccc(NC(=S)NCc2ccco2)cc1 | 2.1% |

| SMILES | inhibition |
| --- | --- |
| COC(=O)[C@]1(C#N)CC(=O)N(CC2CCCCC2)[C@@H]1c1ccccc1 | 8.67% |
| O=C1CC[C@@H](COc2ccc3[nH]cc(-c4ccccc4)c3c2-c2ccccc2)N1 | -12.8% |
| FC(F)(F)c1cnc(Oc2ccccc2-c2nnc(-c3ccc(Cl)cc3)o2)c(Cl)c1 | 12.3% (active) |
| COC(=O)c1ccc(C23CC4(C2)[C@H](CN(Cc2cccnc2)[C@@H]4c2ccccc2)C3c2ccc(Cl)nc2)cc1 (stereo partly specified) | 2.06% |
| O=C(NC(C(=O)NCCN1CCOCC1)C12CC3CC(CC(C3)C1)C2)C1CCCCC1 (stereo unspecified) | -1.07% |
| Cc1c(C#N)c2ncn(CC#N)c(=O)c2n1-c1ccccc1 | 9.69% (active) |
| CCCCN=C1N/C(=C\c2ccco2)C(=O)N1c1ccccc1 | -18.1% |
| CC1(C(=O)NCc2ccccc2)CSCC(=O)N1CCCn1ccnc1 (stereo unspecified) | 0.21% |
| COc1cccc(N2CCN(CC(=O)N(C)Cc3ccc(F)cc3)CC2)c1 | 0.54% |
| CSc1nccc(NC(=O)c2ccc(C(C)(C)C)cc2)n1 | 7.02% |
| O=[N+]([O-])c1cc(C(F)(F)F)ccc1NCCc1ccncc1 | -0.57% |
| CCc1cc(C(=O)c2ccc(OC)cc2)c(NC(=O)CN2CCN(C)CC2)s1 | -5.73% |
| CC(=O)C1=C(O)C(=O)N(c2cccnc2)C1c1ccc([N+](=O)[O-])cc1 (stereo unspecified) | 11.3% (active) |
| Nn1cnnc1N/N=C/c1cc([N+](=O)[O-])c(Cl)cc1Cl | 13.2% (active) |
| Cc1ccccc1NC(=O)C1CCN(c2ncccn2)CC1 | -3.53% |
| COC(=O)C12C=C3CC(c4ccccc4)=C3C(=O)N1Cc1[nH]c3ccccc3c1C2 (stereo unspecified) | -9.2% |
| O=C(c1ccccc1)c1ccc(-c2ccccc2C(=O)NC2CCCCN(Cc3ccc(Cl)cc3)C2=O)cc1 (stereo unspecified) | 1.5% |
| CCC(c1ccc(NC(=O)OC(C)(C)C)cc1)c1cc(OC)cc(OC)c1 (stereo unspecified) | 1.5% |
| COc1ccc(CCNC2=CC(=O)CC(C)(C)C2)cc1 | 1.19% |

| SMILES | inhibition |
| --- | --- |
| CC1(C(=O)NCc2ccccc2)CSCC(=O)N1CCCN1CCOCC1 (stereo unspecified) | 10.3% (active) |
| COC(=O)[C@]12C[C@H](CC(=O)NCc3cccs3)C(=O)N(CCc3ccc(OC)c(OC)c3)C1=C[C@H](C(C)C)O[C@@H]2C1CC1 | 0.22% |
| O=C(CN1CCN(c2ccc(O)cc2)CC1)Nc1ccc(-c2ccccc2)cc1 | 5.1% |
| Cc1cc(C)cc(NC(=O)N2CCC(N(C)CCC(C)C)CC2)c1 | 3.12% |
| COc1ccc(CNC(=O)COC(=O)CCS(=O)(=O)c2ccc(C)cc2)cc1OC | 0.41% |
| COc1ccc(C(=O)OCCN(C)C2CN(Cc3cn(Cc4cccc(C)c4)nn3)S(=O)(=O)C2)cc1OC (stereo unspecified) | 3.3% |
| N#Cc1cccc(NC(=O)c2cc(C3CCCCN3C(=O)CCc3ccccc3)on2)c1 (stereo unspecified) | 5.27% |
| Cc1ccc(C23CC4CC(CC(C(=O)NCC(=O)O)(C4)C2)C3)cc1 | 9.87% (active) |
| CC(=O)N1CCc2cc(S(=O)(=O)NCCC(=O)N3CCCC3)ccc21 | 1.19% |
| COC(=O)C1CN(CCc2ccccc2)CCS(=O)(=O)N1Cc1cccc(Cl)c1 (stereo unspecified) | 0.86% |
| Cc1ccccc1CN1CCCCC(NC(=O)Nc2ccccc2F)C1=O (stereo unspecified) | 4.92% |
| COC(=O)C1=CN(c2ccc(F)c(F)c2)C=C(C(=O)OC)C1c1ccc([N+](=O)[O-])cc1 | 1.3% |
| O=C(CSc1ncn[nH]1)Nc1ccnc2ccccc12 | 0.33% |
| CN(CC(=O)Nc1ccccc1Cl)C(=O)COc1cccc2c1OC(C)(C)C2 | 11.8% (active) |
| CC(=O)Cn1cnc2c(cnn2-c2ccccc2)c1=O | 0.74% |
| COc1ccc(Cn2cc(CN3[C@@H](CC(C)C)COc4cc(Br)ccc4S3(=O)=O)nn2)cc1 | 3.87% |
| COCCN(C(=S)Nc1cccc(Cl)c1C)C(C)c1ccco1 (stereo unspecified) | 4.95% |
| O=C(CSc1ncn[nH]1)N/N=C/c1ccc(F)cc1 | 9.55% (active) |
